# Experimental data published in PubChem BioAssay.
# Calls of active or inactive are those of the source. Unless noted, the rule behind the calls is not given here.
# Columns and labels:
# [1] = test system: Wnt5a (protein binding on small-molecule microarray); test: small molecules binding Wnt5a protein – biophysical, small-molecule microarray, 635/667 nm fluorescence, primary screen (AID 1142); conditions: 635 nm fluorescence, higher = more signal;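 note: fluorescence read at 667 nm with signal to noise per printed feature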
# [2] = ATP-based viability of Huh7 replicon cells – cell-based, CellTiter-Glo luminescence, basal, 48 h, cytotoxicity control for HCV replication inhibitor project, primary screen (AID 1143); conditions: higher = more signal, called active from +8 up or from −8 down;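 note: Huh7 hepatoma cells carrying a hepatitis C replication reporter with no stimulus; test concentration not given here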
# [3] = Pseudomonas biofilm growth suppression – PAO1 strain, BacTiter-Glo luminescence, LB-PBS, primary screen (AID 1144); conditions: P. aeruginosa PAO1 biofilm, 12 h, higher = more signal
# [4] = basal CRE-LacZ reporter activity in PC12 – cell-based, unstimulated, primary screen (AID 1145); conditions: no forskolin, luminescence, 4.5 h, higher = more signal, called active from +8 up or from −8 down
# [5] = forskolin-driven CRE-LacZ activity in PC12 – cell-based, CRE-LacZ reporter, forskolin-stimulated, primary screen (AID 1146); conditions: luminescence, 4.5 h, higher = more signal, called active from +8 up or from −8 down;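 note: PC12 cells with 6xCRE LacZ reporter stimulated by forskolin 10 µM; beta-galactosidase reporter signal reflecting CREB driven transcription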
# [6] = target: Streptavidin (Streptomyces avidinii) (UniProt P22629); test: compounds binding control protein streptavidin – biophysical, small-molecule microarray, 635/667 nm fluorescence, artefact control for SMM compound annotation, primary screen (AID 1147); conditions: higher = more signal;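 note: signal reflects streptavidin binding to arrayed compounds as a control protein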
# Streptavidin (Streptomyces avidinii), sequence (P22629 whole entry, looked up): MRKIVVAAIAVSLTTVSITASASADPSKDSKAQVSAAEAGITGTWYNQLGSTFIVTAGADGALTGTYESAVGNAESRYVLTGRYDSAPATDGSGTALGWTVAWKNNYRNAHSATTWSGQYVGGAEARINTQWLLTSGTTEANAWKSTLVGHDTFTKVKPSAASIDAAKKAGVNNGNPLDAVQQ
# [7] = probe aInhba binding on compound microarray – biochemical, small-molecule microarray, 635/667 nm fluorescence, primary screen (AID 1148); conditions: higher = more signal;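 note: score merges 667nm spot fluorescence with signal-to-noise for antibody binding to printed compounds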
# Torsin-1A (Homo sapiens) [8] = target: Torsin-1A (Homo sapiens) (UniProt O14656); test: TOR1A wild-type binding on microarray – cell lysate, small-molecule microarray, lysate, 635/667 nm, primary screen (AID 1149); conditions: COS7 hTOR1A-WT lysate, 635 nm fluorescence, higher = more signal
# Torsin-1A (Homo sapiens), sequence (O14656 whole entry, looked up): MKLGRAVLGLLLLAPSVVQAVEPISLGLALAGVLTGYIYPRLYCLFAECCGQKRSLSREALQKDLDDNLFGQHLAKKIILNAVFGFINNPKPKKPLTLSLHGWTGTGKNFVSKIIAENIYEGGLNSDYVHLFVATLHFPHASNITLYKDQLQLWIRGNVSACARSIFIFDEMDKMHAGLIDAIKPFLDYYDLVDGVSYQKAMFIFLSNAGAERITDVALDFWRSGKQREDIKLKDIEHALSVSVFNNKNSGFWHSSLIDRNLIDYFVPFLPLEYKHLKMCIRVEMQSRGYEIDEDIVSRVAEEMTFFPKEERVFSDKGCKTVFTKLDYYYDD
# Torsin-1A (Homo sapiens) [9] = target: Torsin-1A (Homo sapiens) (UniProt O14656); test: torsin A mutant lysate binding on microarrays – cell lysate, small-molecule microarray, COS7 lysate, 635/667 nm fluorescence, primary screen (AID 1150); conditions: COS7 hTOR1A mutant lysate, 635 nm fluorescence, higher = more signal;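 note: score pools 667 nm emission and signal to noise measuring lysate protein binding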
# [10] = test system: Sonic hedgehog protein (Shh); test: Sonic hedgehog microarray binding compounds – biochemical, small-molecule microarray, 635/667 nm fluorescence, primary screen (AID 1151); conditions: 635 nm fluorescence, higher = more signal;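 note: Shh protein binding to compounds spotted on small-molecule microarray slides; score combines spot fluorescence intensity with signal-to-noise across triplicate slides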
# [11] = optical density shifts of acrAB sulA E. coli – strain DRC41, OD650, 48 h, E. coli filamentation inducer project, primary screen (AID 1152); conditions: higher = more signal, called active from +8 up or from −8 down;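 note: E. coli MC1000 strain DRC41 lacking acrAB efflux pump and sulA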
# [12] = probe aLefty1 binding on compound microarray – biochemical, small-molecule microarray, 635/667 nm fluorescence, primary screen (AID 1153); conditions: higher = more signal;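 note: score merges spot fluorescence with signal-to-noise ratio from the scanned slide images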
# [13] = plasmodial surface anion channel blockers, osmotic lysis – cell-based, P. falciparum Indochina, OD700, 1 h, primary screen (AID 1154); conditions: P. falciparum Indochina infected RBC osmotic lysis, higher = more signal, called active from +8 up or from −8 down
# [14] = plasmodial surface anion channel blockers, osmotic lysis – cell-based, P. falciparum Indochina, OD700, 2 h, primary screen (AID 1155);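 note: lysis reports solute entry through the parasite surface anion channel PSAC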; conditions: P. falciparum Indochina infected erythrocytes, higher = more signal, called active from +8 up or from −8 down
# [15] = changes in parasitized red cell lysis, either direction – P. falciparum Indochina, OD700, 3 h, PSAC antagonist project, primary screen (AID 1156); conditions: P. falciparum-infected erythrocytes, osmotic lysis, higher = more signal, called active from +8 up or from −8 down
# [16] = plasmodial surface anion channel blockers, osmotic lysis – cell-based, P. falciparum Indochina, OD700, 18 h, primary screen (AID 1157); conditions: P. falciparum Indochina infected erythrocytes, osmotic lysis OD700, 18 h; higher = more signal, called active from +8 up or from −8 down
# [17] = S6 kinase pathway phospho-S6 level changes – cell-based, A549, cytoblot, luminescence, serum-stimulated, primary screen (AID 1158); conditions: 5 h, higher = more signal;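 note: serum-stimulated A549 lung adenocarcinoma cells; signal is phosphorylated S6 detected by cytoblot immunostaining with HRP secondary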
# [18] = target: NADPH oxidase 2 (Homo sapiens) (UniProt P04839); test: compounds shifting NOX2 Amplex Red fluorescence – cell-based, HEK293-NOX2, PMA-stimulated, NOX inhibitor project, primary screen (AID 1159); conditions: 45 min, higher = more signal, called active from +8 up or from −8 down; note: test concentration not given here
# NADPH oxidase 2 (Homo sapiens), sequence (P04839 whole entry, looked up): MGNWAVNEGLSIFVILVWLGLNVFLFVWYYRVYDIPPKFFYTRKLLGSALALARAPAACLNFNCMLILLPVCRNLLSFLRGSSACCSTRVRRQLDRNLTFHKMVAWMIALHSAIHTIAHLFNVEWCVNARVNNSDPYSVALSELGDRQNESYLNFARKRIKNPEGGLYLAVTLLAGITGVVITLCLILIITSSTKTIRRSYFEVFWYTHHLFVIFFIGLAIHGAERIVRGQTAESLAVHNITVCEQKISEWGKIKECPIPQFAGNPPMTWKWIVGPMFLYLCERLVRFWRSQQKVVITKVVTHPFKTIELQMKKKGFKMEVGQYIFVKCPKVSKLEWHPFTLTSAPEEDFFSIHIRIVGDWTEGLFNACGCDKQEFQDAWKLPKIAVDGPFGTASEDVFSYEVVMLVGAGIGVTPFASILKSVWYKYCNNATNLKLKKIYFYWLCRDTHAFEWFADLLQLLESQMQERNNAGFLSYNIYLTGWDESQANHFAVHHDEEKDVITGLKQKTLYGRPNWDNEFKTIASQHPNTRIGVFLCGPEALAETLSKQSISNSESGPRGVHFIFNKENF
# [19] = target: NADPH oxidase 4 (Homo sapiens) (UniProt Q9NPH5); test: compounds shifting NOX4 Amplex Red fluorescence – cell-based, HEK293-NOX4, tetracycline-induced, NOX inhibitor project, primary screen (AID 1160); conditions: HEK293-NOX4, Amplex Red H2O2 fluorescence, 45 min; higher = more signal, called active from +8 up or from −8 down
# NADPH oxidase 4 (Homo sapiens), sequence (Q9NPH5 whole entry, looked up): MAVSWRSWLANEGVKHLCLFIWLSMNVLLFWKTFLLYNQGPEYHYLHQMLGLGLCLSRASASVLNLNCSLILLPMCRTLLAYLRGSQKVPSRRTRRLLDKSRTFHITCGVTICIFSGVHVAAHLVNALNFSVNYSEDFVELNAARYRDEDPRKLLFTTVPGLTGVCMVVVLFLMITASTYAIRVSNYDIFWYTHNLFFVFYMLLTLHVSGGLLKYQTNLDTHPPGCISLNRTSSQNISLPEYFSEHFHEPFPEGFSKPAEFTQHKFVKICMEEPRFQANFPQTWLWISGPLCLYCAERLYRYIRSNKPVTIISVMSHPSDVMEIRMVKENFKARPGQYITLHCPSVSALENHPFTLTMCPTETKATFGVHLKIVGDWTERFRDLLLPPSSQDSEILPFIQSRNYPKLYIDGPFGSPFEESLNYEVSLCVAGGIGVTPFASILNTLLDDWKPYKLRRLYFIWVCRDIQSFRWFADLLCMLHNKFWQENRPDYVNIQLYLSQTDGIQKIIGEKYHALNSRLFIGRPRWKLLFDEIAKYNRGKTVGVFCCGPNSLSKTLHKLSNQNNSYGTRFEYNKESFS
# [20] = target: NADPH oxidase 5 (Homo sapiens) (UniProt Q96PH1); test: compounds shifting NOX5 Amplex Red fluorescence – cell-based, HEK293-NOX5, NOX inhibitor project, primary screen (AID 1161); conditions: HEK293-NOX5, ionomycin, 45 min, higher = more signal
# NADPH oxidase 5 (Homo sapiens), sequence (Q96PH1 whole entry, looked up): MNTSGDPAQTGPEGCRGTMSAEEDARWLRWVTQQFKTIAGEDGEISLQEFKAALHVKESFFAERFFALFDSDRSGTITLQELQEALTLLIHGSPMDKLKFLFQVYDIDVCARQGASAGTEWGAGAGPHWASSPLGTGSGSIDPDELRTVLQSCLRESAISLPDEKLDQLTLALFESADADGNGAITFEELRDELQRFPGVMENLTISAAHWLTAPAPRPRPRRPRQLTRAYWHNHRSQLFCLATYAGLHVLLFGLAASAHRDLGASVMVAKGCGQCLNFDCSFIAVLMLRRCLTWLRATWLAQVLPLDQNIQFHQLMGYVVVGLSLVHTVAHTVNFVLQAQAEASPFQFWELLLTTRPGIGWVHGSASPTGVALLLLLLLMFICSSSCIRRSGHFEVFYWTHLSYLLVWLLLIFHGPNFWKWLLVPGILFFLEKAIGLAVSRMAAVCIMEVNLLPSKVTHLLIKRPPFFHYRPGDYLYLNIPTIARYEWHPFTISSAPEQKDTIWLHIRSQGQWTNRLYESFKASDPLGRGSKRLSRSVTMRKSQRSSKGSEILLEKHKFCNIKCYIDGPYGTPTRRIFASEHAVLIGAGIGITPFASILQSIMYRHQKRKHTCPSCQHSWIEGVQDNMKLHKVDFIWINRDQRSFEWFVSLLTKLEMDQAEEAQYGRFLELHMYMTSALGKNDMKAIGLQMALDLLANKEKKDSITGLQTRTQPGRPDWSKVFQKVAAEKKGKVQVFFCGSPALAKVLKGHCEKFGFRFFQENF
structure (smiles),measurement,setting,value
CO[C@H]1O[C@H](CO)[C@@H](OC(=O)c2ccc(Br)cc2)[C@@H]2OC(=O)[C@@H](Cc3ccc4ccccc4c3)C/C=C/C[C@H](Cc3ccc4ccccc4c3)C(=O)O[C@@H]12,composite z-score,[1],0.18
same,z-score,[2],-2.88 (inactive)
same,z-score,[3],0.4 (inactive)
same,z-score,[4],0.139 (inactive)
same,z-score,[5],-0.433 (inactive)
same,composite z-score,[6],0.48
same,composite z-score,[7],-0.103
same,composite z-score,Torsin-1A (Homo sapiens) [8],0.0121
same,composite z-score,Torsin-1A (Homo sapiens) [9],0.625
same,composite z-score,[10],-0.219
same,z-score,[11],0.689 (inactive)
same,composite z-score,[12],-0.113
same,z-score,[13],2.52 (inactive)
same,z-score,[14],-0.503 (inactive)
same,z-score,[15],-1.15 (inactive)
same,z-score,[16],-2.1 (inactive)
same,z-score,[17],1.74
same,z-score,[18],1.76 (inactive)
same,z-score,[19],0.00292 (inactive)
same,z-score,[20],-1.77
COCCOC(=O)N1C(=O)[C@@]2(c3ccccc31)[C@H](c1ccc(OCCO)cc1)N1[C@H](c3ccccc3)[C@H](c3ccccc3)OC(=O)[C@H]1[C@@H]2C(=O)Nc1nc2ccccc2s1,composite z-score,[1],0.528
same,z-score,[2],-1.49 (inactive)
same,z-score,[3],-0.58 (inactive)
same,z-score,[4],0.505 (inactive)
same,z-score,[5],11.9 (active)
same,composite z-score,[6],0.962
same,composite z-score,[7],0.239
same,composite z-score,Torsin-1A (Homo sapiens) [8],0.73
same,composite z-score,Torsin-1A (Homo sapiens) [9],0.558
same,composite z-score,[10],1.1
same,z-score,[11],0.269 (inactive)
same,composite z-score,[12],0.071
same,z-score,[13],4.55 (inactive)
same,z-score,[14],2.02 (inactive)
same,z-score,[15],-0.214 (inactive)
same,z-score,[16],1.74 (inactive)
same,z-score,[17],-0.381
same,z-score,[18],1.13 (inactive)
same,z-score,[19],1.17 (inactive)
same,z-score,[20],1.28
C[C@@H](OCc1ccccc1)C1NC(=O)[C@@]23C(=O)N[C@@H](Cc4ccccc4)C2[C@H](C)[C@@]2(C)O[C@H]2C3/C=C/C/C=C\CNC(=O)CNC1=O (stereo not given in full),composite z-score,[1],-0.556
same,z-score,[2],-2.16 (inactive)
same,z-score,[3],-0.295 (inactive)
same,z-score,[4],-0.962 (inactive)
same,z-score,[5],-0.88 (inactive)
same,composite z-score,[6],-0.918
same,composite z-score,[7],-0.105
same,composite z-score,Torsin-1A (Homo sapiens) [8],0.333
same,composite z-score,Torsin-1A (Homo sapiens) [9],-0.104
same,composite z-score,[10],1.24
same,z-score,[11],-0.824 (inactive)
same,composite z-score,[12],-0.012
same,z-score,[13],1.53 (inactive)
same,z-score,[14],0.095 (inactive)
same,z-score,[15],0.543 (inactive)
same,z-score,[16],-0.0634 (inactive)
same,z-score,[17],-0.213
same,z-score,[18],1.01 (inactive)
same,z-score,[19],1.32 (inactive)
same,z-score,[20],1.56
CC(C)(C)OC(=O)CC[C@]1(C(=O)O)N=C(c2ccc(OCCCO)cc2)O[C@H]1c1ccccc1,composite z-score,[1],-0.221
same,z-score,[2],-1.48 (inactive)
same,z-score,[3],-0.278 (inactive)
same,z-score,[4],-0.986 (inactive)
same,z-score,[5],-0.72 (inactive)
same,composite z-score,[6],0.235
same,composite z-score,[7],-0.102
same,composite z-score,Torsin-1A (Homo sapiens) [8],-0.272
same,composite z-score,Torsin-1A (Homo sapiens) [9],0.113
same,composite z-score,[10],-0.899
same,z-score,[11],1.11 (inactive)
same,composite z-score,[12],-0.362
same,z-score,[13],11.9 (active)
same,z-score,[14],1.08 (inactive)
same,z-score,[15],-0.0867 (inactive)
same,z-score,[16],-0.284 (inactive)
same,z-score,[17],0.733
same,z-score,[18],0.643 (inactive)
same,z-score,[19],0.228 (inactive)
same,z-score,[20],1.68
[N-]=[N+]=Nc1ccccc1[C@H]1OC(c2ccc(OCCCO)cc2)=N[C@@]1(CCS(=O)(=O)c1ccccc1)C(=O)N1CCCCC1,composite z-score,[1],0.375
same,z-score,[2],-4.28 (inactive)
same,z-score,[3],-1.21 (inactive)
same,z-score,[4],0.47 (inactive)
same,z-score,[5],-0.993 (inactive)
same,composite z-score,[6],1.89
same,composite z-score,[7],0.153
same,composite z-score,Torsin-1A (Homo sapiens) [8],0.456
same,composite z-score,Torsin-1A (Homo sapiens) [9],1.01
same,composite z-score,[10],-0.678
same,z-score,[11],-0.311 (inactive)
same,composite z-score,[12],0.495
same,z-score,[13],29.8 (active)
same,z-score,[14],23.1 (active)
same,z-score,[15],3.29 (inactive)
same,z-score,[16],3.04 (inactive)
same,z-score,[17],1.04
same,z-score,[18],-1.34 (inactive)
same,z-score,[19],0.303 (inactive)
same,z-score,[20],-0.265
CCCC[C@@H]1C[C@H]1[C@@H](NC(=O)c1ccccc1)c1ccc(Cl)cc1,composite z-score,[1],-0.546
same,z-score,[2],-2.6 (inactive)
same,z-score,[3],0.173 (inactive)
same,z-score,[4],0.197 (inactive)
same,z-score,[5],0.699 (inactive)
same,composite z-score,[6],-1.33
same,composite z-score,[7],-0.322
same,composite z-score,Torsin-1A (Homo sapiens) [8],4.37
same,composite z-score,Torsin-1A (Homo sapiens) [9],-0.539
same,composite z-score,[10],-1.34
same,z-score,[11],-2.41 (inactive)
same,composite z-score,[12],0.233
same,z-score,[13],1.72 (inactive)
same,z-score,[14],0.589 (inactive)
same,z-score,[15],-0.573 (inactive)
same,z-score,[16],0.839 (inactive)
same,z-score,[17],-0.584
same,z-score,[18],-0.093 (inactive)
same,z-score,[19],-0.505 (inactive)
same,z-score,[20],1.86
C=CCOC(=O)[C@H]1[C@@H]2C(=O)O[C@@H](c3ccccc3)[C@@H](c3ccccc3)N2[C@@H](c2ccc(OCCOC(=O)[C@H]3C[C@H]4C(=O)N[C@@H](Cc5ccccc5)C(=O)N4[C@H]3c3cccc(OCCO)c3)cc2)[C@]12C(=O)Nc1ccc(I)cc12,composite z-score,[1],0.971
same,z-score,[2],-0.441 (inactive)
same,z-score,[3],-0.283 (inactive)
same,z-score,[4],0.688 (inactive)
same,z-score,[5],0.144 (inactive)
same,composite z-score,[6],0.309
same,composite z-score,[7],-0.0112
same,composite z-score,Torsin-1A (Homo sapiens) [8],0.703
same,composite z-score,Torsin-1A (Homo sapiens) [9],0.815
same,composite z-score,[10],2.16
same,z-score,[11],-0.386 (inactive)
same,composite z-score,[12],1.29
same,z-score,[13],0.977 (inactive)
same,z-score,[14],0.856 (inactive)
same,z-score,[15],-0.874 (inactive)
same,z-score,[16],0.84 (inactive)
same,z-score,[17],-0.28
same,z-score,[18],2.07 (inactive)
same,z-score,[19],1.35 (inactive)
same,z-score,[20],1.52
CC(C)c1ccc(NN2C(C(O)c3ccco3)C=CC3C(=O)N(c4ccccc4)C(=O)C32)cc1 (stereo not given),composite z-score,[1],0.445
same,z-score,[2],-0.604 (inactive)
same,z-score,[3],-0.688 (inactive)
same,z-score,[4],0.622 (inactive)
same,z-score,[5],-0.554 (inactive)
same,composite z-score,[6],1.47
same,composite z-score,[7],0.271
same,composite z-score,Torsin-1A (Homo sapiens) [8],0.185
same,composite z-score,Torsin-1A (Homo sapiens) [9],0.445
same,composite z-score,[10],0.794
same,z-score,[11],-0.302 (inactive)
same,composite z-score,[12],0.409
same,z-score,[13],6.96 (inactive)
same,z-score,[14],1.93 (inactive)
same,z-score,[15],0.626 (inactive)
same,z-score,[16],1.29 (inactive)
same,z-score,[17],-0.694
same,z-score,[18],-1.67 (inactive)
same,z-score,[19],-1.95 (inactive)
same,z-score,[20],-1.88
